The values that follow come from PubChem BioAssay (EPA / NIEHS).

Inconclusive results are not listed. Calls of active or inactive are those of the source. The calls were made as follows, unless noted: active = hit-call score of the fitted dose curve at least 0.9, where 1 is the maximum; inactive = score below 0.9.

Test [1] can be described thus: BSK_BT_Bcell_Proliferation: Viability Assessment in the BioMAP Diversity Plus: BT Assay for B cell Proliferation (AID 2284227). As to conditions: primary human B cells with PBMC. The essentials: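 Human B cell/PBMC co-culture; test chemical added; 72 h; TCA fix (10%), 0.1% SRB stain, A560 for total protein as a proliferation read-out; positive-direction fit vs DMSO baseline.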

Read-out in test [2]: Interleukin 6 (IL6), IL6 (gene 3569)
Put plainly: BSK_BT_xIL6: BioMAP Diversity Plus: BT Assay for Interleukin 6 (IL6) Biomarker Activity (AID 2284228). As to conditions: primary human B cells with PBMC. The essentials:
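Human B cell/PBMC co-culture; secreted IL-6 quantified by Luminex xMAP 24 h after chemical dosing, fitted relative to DMSO. Parallel PBMC viability by Alamar Blue after 1 h pretreatment, 20 ng/mL SEB and TSST-1, 90 h incubation.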

Read-out in test [3]: Interleukin 17A (IL17A), IL17A (gene 3605)
Put plainly: BSK_BT_xIL17A: BioMAP Diversity Plus: BT Assay for Interleukin 17A (IL17A) Biomarker Activity (AID 2284229). The conditions noted are these: primary human B cells with PBMC. The essentials: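 Co-culture of human B cells and PBMC, dosed for 24 h in 96-well format. Secreted IL-17A measured with Luminex xMAP; gain-direction fitting against DMSO as baseline.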

Read-out in test [4]: Tumor necrosis factor (Homo sapiens) (UniProt P01375)
As to the kind of experiment: BSK_BT_xTNFa: BioMAP Diversity Plus: BT Assay for Tumor necrosis factor alpha (TNF-alpha) Biomarker Activity (AID 2284230). As to conditions: primary human B cells with PBMC. The essentials:
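Read-out: Luminex xMAP quantitation of secreted TNF-alpha from a B cell/PBMC co-culture 24 h after compound addition. Signal analysed relative to DMSO vehicle, positive fitting direction.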

Read-out in test [5]: Vascular cell adhesion molecule 1 (VCAM1), VCAM1 (gene 7412)
Put plainly: BSK_MyoF_VCAM1: BioMAP Diversity Plus: MyoF Assay for Vascular cell adhesion molecule 1 (VCAM1) Biomarker Activity (AID 2284231). As to conditions: primary human lung fibroblasts. Put shortly: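 Primary human lung fibroblasts (BioMAP MyoF system) dosed with chemical, VCAM-1 measured by ELISA 24 hours later. Fitted in the positive direction against DMSO; parallel SRB staining assessed cytotoxicity.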

Read-out in test [6]: Collagen III, COL3A1 (gene 1281)
Put plainly: BSK_MyoF_CollagenIII: BioMAP Diversity Plus: MyoF Assay for Collagen III Biomarker Activity (AID 2284239). The conditions noted are these: primary human lung fibroblasts. The essentials:
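Primary human lung fibroblasts (BioMAP MyoF system) exposed 24 h. Collagen III measured by ELISA; positive-direction fit relative to DMSO.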

Read-out in test [7]: Interleukin 17F (IL17F), IL17F (gene 112744)
Put plainly: BSK_BT_xIL17F: BioMAP Diversity Plus: BT Assay for Interleukin 17F (IL17F) Biomarker Activity (AID 2284243). As to conditions: primary human B cells with PBMC. The essentials:
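Human PBMC co-cultured with B cells, compound exposure 24 h; secreted IL-17F quantified by Luminex xMAP, referenced to DMSO control. PBMC viability measured in parallel by Alamar Blue reduction.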

Read-out in test [8]: Actin alpha 1 (ACTA1), ACTA1 (gene 58)
As to the kind of experiment: BSK_MyoF_ACTA1: BioMAP Diversity Plus: MyoF Assay for Actin alpha 1 (ACTA1) Biomarker Activity (AID 2284244). The conditions noted are these: primary human lung fibroblasts. The essentials: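 Human lung fibroblast (MyoF system) cultures dosed with test chemical; alpha-SMA measured by ELISA 24 h after dosing, normalized to DMSO control. Cytotoxicity tracked in parallel cultures by SRB total-protein staining.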

Read-out in test [9]: Interleukin 2 (IL2), IL2 (gene 3558)
Put plainly: BSK_BT_xIL2: BioMAP Diversity Plus: BT Assay for Interleukin 2 (IL2) Biomarker Activity (AID 2284245). The conditions noted are these: primary human B cells with PBMC. The essentials: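 Human B cell plus PBMC co-culture, 24 h after chemical dosing; secreted IL-2 quantified by Luminex xMAP multiplex, fitted for signal gain against DMSO baseline.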

Read-out in test [10]: Basic fibroblast growth factor (bFGF), FGF2 (gene 2247)
Put plainly: BSK_MyoF_bFGF: BioMAP Diversity Plus: MyoF Assay for Basic fibroblast growth factor (bFGF) Biomarker Activity (AID 2284246). The conditions noted are these: primary human lung fibroblasts. Put shortly:
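Human lung fibroblast cultures were dosed and measured 24 h later in 96-well format. bFGF biomarker levels quantified by ELISA, with activity fitted in the positive direction against DMSO.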

Read-out in test [11]: Collagen IV, COL4A1 (gene 1282)
Put plainly: BSK_MyoF_CollagenIV: BioMAP Diversity Plus: MyoF Assay for Collagen IV Biomarker Activity (AID 2284247). As to conditions: primary human lung fibroblasts. Put shortly: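 Primary human lung fibroblasts (MyoF system) dosed 24 h; Collagen IV measured by ELISA. Activity fitted in positive direction against DMSO; cytotoxicity tracked by SRB total-protein staining in parallel cultures.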

Read-out in test [12]: Plasminogen activator inhibitor-1 (PAI1), SERPINE1 (gene 5054)
As to the kind of experiment: BSK_MyoF_PAI1: BioMAP Diversity Plus: MyoF Assay for Plasminogen activator inhibitor-1 (PAI1) Biomarker Activity (AID 2284256).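 As to outcome: PAI-1 read 24 h after compound addition.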 The conditions noted are these: primary human lung fibroblasts. Put shortly: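 Primary human lung fibroblasts treated with chemical for 24 h; PAI-1 levels quantified by ELISA relative to DMSO. Cytotoxicity was assessed in parallel cultures by SRB total-protein staining (0.1% SRB after 10% TCA fixation, 560 nm).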

Read-out in test [13]: Interleukin-8 (IL8), CXCL8 (gene 3576)
Put plainly: BSK_MyoF_IL8: BioMAP Diversity Plus: MyoF Assay for Interleukin-8 (IL8) Biomarker Activity (AID 2284261). The conditions noted are these: primary human lung fibroblasts. Put shortly: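 Human lung fibroblast (MyoF system) cultures dosed for 24 h, then IL-8 measured by ELISA. Response taken relative to DMSO; parallel SRB total-protein staining for cytotoxicity.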

Read-out in the next test: Decorin, DCN (gene 1634)
Put plainly: BSK_MyoF_Decorin: BioMAP Diversity Plus: MyoF Assay for Decorin Biomarker Activity (AID 2284265). As to conditions: primary human lung fibroblasts. Put shortly: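 Human lung fibroblast cultures were dosed for 24 h, and decorin was then measured by ELISA. Parallel cultures were stained with sulforhodamine B for total protein as a cytotoxicity check. Gain of signal was fitted relative to DMSO.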

The nature of test [14]: BSK_MyoF_SRB: Viability Assessment in the BioMAP Diversity Plus: MyoF Assay (AID 2284267).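 Also: total protein by SRB absorbance in parallel cultures as cytotoxicity measure.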 As to conditions: primary human lung fibroblasts. The essentials:
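Human lung fibroblasts, 24 h after chemical dosing; total protein measured by 0.1% sulforhodamine B staining after 10% TCA fixation, read at 560 nm, fitted relative to DMSO baseline.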

Read-out in test [15]: Matrix Metallopeptidase 1 (MMP1), MMP1 (gene 4312)
Put plainly: BSK_MyoF_MMP1: BioMAP Diversity Plus: MyoF Assay for Matrix Metallopeptidase 1 (MMP1) Biomarker Activity (AID 2284268). As to conditions: primary human lung fibroblasts. Put shortly: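 Human lung fibroblast primary cells; MMP1 measured by ELISA 24 h after dosing, fitted in the positive direction relative to DMSO. Parallel SRB staining (0.1%, after 10% TCA fixation, 560 nm) assesses overt cytotoxicity.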

Read-out in test [16]: TIMP metallopeptidase inhibitor 1 (TIMP1), TIMP1 (gene 7076)
Put plainly: BSK_MyoF_TIMP1: BioMAP Diversity Plus: MyoF Assay for TIMP metallopeptidase inhibitor 1 (TIMP1) Biomarker Activity (AID 2284269). As to conditions: primary human lung fibroblasts. Put shortly:
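ELISA read-out of TIMP-1 from primary human lung fibroblast cultures 24 h after compound dosing; gain of signal relative to DMSO vehicle baseline defines activity.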

In test [17] the target is Retinoic acid receptor alpha (Homo sapiens) (UniProt P10276). Put plainly: ATG_RARa_TRANS: Attagene TRANS-FACTORIAL HepG2 Assay for human Retinoic Acid Receptor alpha (RARa) (AID 2283005; active = hit-call score of the fitted dose curve at least 0.9, where 1 is the maximum). The essentials:
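HepG2 cells transiently transfected with multiple reporter units expressing chimeric RARα-GAL4 fusion, with GAL4-UAS-driven reporters. After 24 h compound exposure, reporter mRNA induction quantified by RT-PCR and capillary electrophoresis with fluorescent labeling; gain-of-signal fitted relative to DMSO control.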

Test [18] in a line: CCTE_Deisenroth_AIME_384WELL_CTox_Inactive: Cytotoxicity Assessment (CTOX) in CCTE's 384-well Estrogen Receptor Transactivation Assay without AIME metabolic competence (metabolism negative), Deisenroth Lab (AID 2284039; active = hit-call score of the fitted dose curve at least 0.9, where 1 is the maximum;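 also: cell viability via live-cell protease substrate cleaved to fluorescent probe; loss of fluorescence signal means loss of viability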). The essentials: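 Fluorescent protease-substrate viability readout after 24 h exposure of VM7Luc4E2 cells to conditioned medium. Chemicals (0.002–200 uM) first sat 2 h over alginate-water beads, no S9. Data fitted bidirectionally, loss of signal meaning viability loss.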

Test [19] has as its target human Phosphodiesterase 10 (PDE10), PDE10A (gene 10846) (UniProt Q9Y233). Put plainly: NVS_ENZ_hPDE10: NovaScreen (NVS) Enzymatic Assay for human Phosphodiesterase 10 (PDE10) (AID 2283195; active = hit-call score of the fitted dose curve at least 0.9, where 1 is the maximum). Put shortly:
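Fluorescence/mobility-shift readout of PDE10A enzyme activity, taken 1 h post-dosing. Primary screen in duplicate at 25 uM; actives (e.g. ≥30% inhibition) retested as singleton concentration-response, top concentration 50 uM.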

Tumor necrosis factor (Homo sapiens), sequence (P01375 whole entry, looked up): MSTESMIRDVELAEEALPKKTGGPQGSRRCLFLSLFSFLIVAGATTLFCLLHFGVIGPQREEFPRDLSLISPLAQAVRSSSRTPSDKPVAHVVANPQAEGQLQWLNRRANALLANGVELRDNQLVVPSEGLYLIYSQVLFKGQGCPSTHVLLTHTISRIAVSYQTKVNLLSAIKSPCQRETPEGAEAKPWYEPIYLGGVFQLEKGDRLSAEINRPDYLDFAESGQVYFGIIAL
Retinoic acid receptor alpha (Homo sapiens), sequence (P10276 whole entry, looked up, the tested form may be a part): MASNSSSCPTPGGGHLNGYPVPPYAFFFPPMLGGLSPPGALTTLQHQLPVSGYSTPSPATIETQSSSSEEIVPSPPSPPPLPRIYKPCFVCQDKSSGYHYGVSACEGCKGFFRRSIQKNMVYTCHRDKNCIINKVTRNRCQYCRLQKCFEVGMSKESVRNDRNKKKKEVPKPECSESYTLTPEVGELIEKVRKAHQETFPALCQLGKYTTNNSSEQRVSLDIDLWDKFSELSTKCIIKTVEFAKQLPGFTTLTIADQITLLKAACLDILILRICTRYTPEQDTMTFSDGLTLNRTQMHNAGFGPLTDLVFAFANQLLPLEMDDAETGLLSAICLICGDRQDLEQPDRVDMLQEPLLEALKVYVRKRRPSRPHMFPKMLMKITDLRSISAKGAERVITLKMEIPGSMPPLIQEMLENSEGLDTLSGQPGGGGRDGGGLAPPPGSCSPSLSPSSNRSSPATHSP
human Phosphodiesterase 10 (PDE10), PDE10A (gene 10846), sequence (Q9Y233 whole entry, looked up): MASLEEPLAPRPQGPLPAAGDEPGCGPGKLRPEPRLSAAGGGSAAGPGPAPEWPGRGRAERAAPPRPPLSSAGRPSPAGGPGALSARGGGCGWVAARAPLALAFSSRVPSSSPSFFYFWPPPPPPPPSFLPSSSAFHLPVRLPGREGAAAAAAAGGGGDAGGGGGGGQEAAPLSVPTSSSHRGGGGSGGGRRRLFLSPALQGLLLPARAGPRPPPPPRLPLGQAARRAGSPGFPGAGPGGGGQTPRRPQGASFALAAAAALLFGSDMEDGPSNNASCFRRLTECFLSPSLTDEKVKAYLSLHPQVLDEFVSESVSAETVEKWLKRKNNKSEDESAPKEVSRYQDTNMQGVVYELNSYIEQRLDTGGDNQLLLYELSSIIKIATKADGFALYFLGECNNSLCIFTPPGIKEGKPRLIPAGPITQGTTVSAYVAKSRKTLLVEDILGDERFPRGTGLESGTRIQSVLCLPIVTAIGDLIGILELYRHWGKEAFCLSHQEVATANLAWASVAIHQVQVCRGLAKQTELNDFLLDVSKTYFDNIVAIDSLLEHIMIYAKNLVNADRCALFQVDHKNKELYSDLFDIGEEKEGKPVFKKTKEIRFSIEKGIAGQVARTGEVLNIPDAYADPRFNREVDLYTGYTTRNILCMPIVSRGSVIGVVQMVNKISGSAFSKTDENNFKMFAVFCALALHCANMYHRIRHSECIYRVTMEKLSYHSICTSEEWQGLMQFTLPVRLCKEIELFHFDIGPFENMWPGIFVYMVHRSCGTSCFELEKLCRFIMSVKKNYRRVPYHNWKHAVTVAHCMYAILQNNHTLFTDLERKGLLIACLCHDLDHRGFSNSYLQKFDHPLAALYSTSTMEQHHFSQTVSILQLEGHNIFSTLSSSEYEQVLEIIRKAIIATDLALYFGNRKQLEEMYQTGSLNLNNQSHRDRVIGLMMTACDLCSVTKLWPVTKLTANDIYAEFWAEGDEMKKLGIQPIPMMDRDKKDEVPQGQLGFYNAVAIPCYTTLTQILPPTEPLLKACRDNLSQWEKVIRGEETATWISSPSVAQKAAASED

For the compound `CN(C)c1ccc(C(c2ccccc2)c2ccc(N(C)C)cc2)cc1`, the AC50 (usually the concentration giving half of the maximal activity seen) in test [1] was 29 µM (active); in test [2] it was 14.6 µM (active); in test [3] it was 20 µM (active); in [4], 33.1 µM (active); in test [7], 29 µM (active); in test [8], 32.7 µM (active). Further, the AC50 was 34.3 µM (active) in [9] and 11.9 µM (active) in test [11]. Also, the outcome in [5] is “inactive”; in test [6], “inactive”; in test [10], “inactive”; in test [12], “inactive”; in test [13] it was “inactive”; with Decorin, DCN (gene 1634), “inactive”. Further, the result in [14], in [15] and in test [16] was inactive.
In the case of `CCCCCCC1CCC(=O)O1` (configuration not stated), the result in test [17] and in [18] was inactive.
Turning to `COC(=O)c1ccccc1`, the result in test [19] was inactive.
In the case of `CN1CCCC1`, the outcome in [17] was inactive.
In the case of `CN(C)CCC(c1ccc(Cl)cc1)c1ccccn1` (configuration not stated), the result in test [1], in [2], in test [3], in test [4], in test [5] and in test [6] was inactive. The outcome in [7], in test [8], in test [9], in test [10], in [11] and in test [12] was inactive. Further, the outcome is “inactive” in test [13]; “inactive” with Decorin, DCN (gene 1634); “inactive” in test [14]; “inactive” in test [15]; “inactive” in test [16].
With `CCCOCCC`, the call in test [19] was inactive.
`CCCCCCCCCCC1CO1` (configuration not stated): the result in [1], in [2], in test [3], in test [4], in test [7] and in [9] was inactive. For the same compound, the result in test [11] and in test [13] was inactive. Further, the AC50 was 30.7 µM (active) in test [5]; 31.2 µM (active) in test [6]; 33.5 µM (active) in test [8]; 31.1 µM (active) in [10]; 29 µM (active) in test [12]; 24.7 µM (active) with Decorin, DCN (gene 1634). For the same compound, the AC50 was 35.2 µM (active) in [14], 3.97 µM (active) in [15] and 32.3 µM (active) in [16].
Consider `O=[N+]([O-])c1ccccc1C(F)(F)F`, for which the call in [17] was inactive.
